These results are taken from PubChem BioAssay (Tox21).

“And” between values parts separate entries of the source, which are not always exact repeats. Equal entries are not always repeated. Records with an inconclusive call do not appear. More than one record can exist for a structure, and the calls need not agree. The source made the active and inactive calls. The call rests on the fitted dose curve; in most records, active means well fitted curve in the direction sought with a large enough effect in the repeat runs; inconclusive means weak or mixed curves; inactive means no such curve, though single readings can be large; an effect the other way counts as inactive or inconclusive.
On the % scale 0 is the no-effect control and ±100 the full control effect; potency means the concentration at half of the fitted maximal effect.

A short description of one experiment: qHTS RealTime-Glo MT Cell Viability Assay in HepG2 cells - 8 hour (AID 1224873). Further: nearly all actives have a fitted effect of over 55% in size. The note with it: RealTime-Glo luminescence; series mostly up to 76.8 µM; viability change, negative = cytotoxic: at the top concentration. In a few lines:
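HepG2 cells (600/well) mixed with RealTime-Glo MT reagent, settled 5 h at 37 C/5% CO2 before compound addition. Nonlytic NanoLuc luminescence from viable-cell prosubstrate reduction read repeatedly during 40 h treatment at 37 C.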
For `C[C@@H](NCCCc1cccc(C(F)(F)F)c1)c1cccc2ccccc12`, the Potency was 23.9 µM (active).
In the case of `CC(C)(C)C(=O)OCOC(=O)[C@@H]1N2C(=O)[C@@H](NC(=O)[C@H](N)c3ccccc3)[C@H]2SC1(C)C`, the “viability change, negative = cytotoxic” value is 3.84% [at 35.3 µM] (inactive).
For `O=[N+]([O-])c1ccccc1Nc1ccccc1`, the “viability change, negative = cytotoxic” value was 0.872% (inactive).
Consider `CC(C)(C)c1ccc(C(=O)O)cc1`, for which the “viability change, negative = cytotoxic” value is 1.49% (inactive).
Consider `CCCCCCCC(=O)[O-].CCCCCCCC(=O)[O-].[Zn+2]`, for which the “viability change, negative = cytotoxic” value was 5.71% [at 35.3 µM] (inactive).
As for `CCCCCCCCCCC=O`, the “viability change, negative = cytotoxic” value is -2.33% (inactive).
Turning to `CCCCCCCC[P+](CCCCCCCC)(CCCCCCCC)CCCCCCCC`, the Potency is 17.3 µM (active).
As for `C[C@H](CCC(=O)O)[C@H]1CC[C@H]2[C@@H]3CC[C@@H]4C[C@H](O)CC[C@]4(C)[C@H]3CC[C@]12C`, the Potency entry was “inactive”.
As to `CC(C)c1ccc2c(c1)CC[C@H]1[C@](C)(CN)CCC[C@]21C`, the Potency is 34.7 µM (active).
For the compound `O=C(O)c1ccc(Cl)c(Cl)c1`, the “viability change, negative = cytotoxic” value is 4.61% (inactive).
Take `NC(=NCCCCCCN=C(N)/N=C(\N)Nc1ccc(Cl)cc1)/N=C(\N)Nc1ccc(Cl)cc1`: the Potency was 48.7 µM (active) and 44.4 µM (active) and inactive.
As for `COc1cccc(N)c1`, the “viability change, negative = cytotoxic” value was 2.92% (inactive).
As for `CCCCCCCC/C=C/CCCCCCCC1=NCCN1CCO`, the Potency was 43.6 µM (active).
Take `Cc1cc(O)c2ccccc2c1O`: the Potency was 10.7 µM (active).
As to `O=C1C=CC(=O)N1c1ccc(Cc2ccc(N3C(=O)C=CC3=O)cc2)cc1`, the Potency is 12.3 µM (active).
`O=C1C=CC(=O)N1`: the Potency was 44.8 µM (active).
Take `CCCCCCCC/C=C\CCCCCCCCOCCO`: the “viability change, negative = cytotoxic” value is -22% (inactive).
With `Cc1cc(O)c(C(C)(C)C)cc1Sc1cc(C(C)(C)C)c(O)cc1C`, the Potency was 43.6 µM (active).
For the compound `NNC(=O)c1cccc(C(=O)NN)c1`, the “viability change, negative = cytotoxic” value is 1.19% (inactive).
For `CCCCCCCCNC(C)C(O)c1ccc(SC(C)C)cc1` (configuration not stated), the Potency was 21.3 µM (active).
On the same count and under the same terms, the figure for `C=CC(=O)OCC(CO)(COCC(COC(=O)C=C)(COC(=O)C=C)COC(=O)C=C)COC(=O)C=C` is 3.42 µM (active); for `CC[C@H]1O[C@]2(CC[C@@H]1C)C[C@@H]1C[C@@H](C/C=C(\C)C[C@@H](C)/C=C/C=C3\CO[C@@H]4[C@H](O)C(C)=C[C@@H](C(=O)O1)[C@]34O)O2` it is 48.5 µM (active).
In the case of `CN(C)[C@@H]1C(=O)C(C(N)=O)=C(O)[C@@]2(O)C(=O)C3=C(O)c4c(O)ccc(Cl)c4[C@@H](O)[C@H]3C[C@@H]12`, the “viability change, negative = cytotoxic” value is 0.104% [at 35.3 µM] (inactive).
As for `CC(=O)N1CCN(c2ccc(OC[C@H]3CO[C@](Cn4ccnc4)(c4ccc(Cl)cc4Cl)O3)cc2)CC1`, the Potency was 49 µM (active).
Turning to `COc1ccc(C(=O)/C(Br)=C\C(=O)O)cc1`, the “viability change, negative = cytotoxic” value is -27.3% (inactive).
As to `CN(C)CCCOC1(Cc2ccccc2)CCCCCC1`, the “viability change, negative = cytotoxic” value was 3.82% [at 35.3 µM] (inactive).
Take `Oc1c(Cl)cc(Cl)c2cccnc12`: the “viability change, negative = cytotoxic” value is -19.7% [at 35.3 µM] (inactive).
For the compound `O=C1CCCCCN1SSN1CCCCCC1=O`, the “viability change, negative = cytotoxic” value was -27% (inactive).
Consider `O=C(c1ccc(O)cc1O)c1ccc(O)cc1O`, for which the Potency result is “inactive”.
Take `OCCN1CCN(CC/C=C2/c3ccccc3Sc3ccc(C(F)(F)F)cc32)CC1`: the Potency is 23.9 µM (active).
For the compound `Nc1ccc2cc(S(=O)(=O)O)cc(O)c2c1N=Nc1ccccc1C(F)(F)F`, the “viability change, negative = cytotoxic” value is -6.05% (inactive).
Regarding `CN(C)[C@@H]1C(=O)C(C(N)=O)=C(O)[C@@]2(O)C(=O)C3=C(O)c4c(O)cccc4C[C@H]3C[C@@H]12`, the “viability change, negative = cytotoxic” value is -3.84% [at 35.3 µM] (inactive).
Same read-out and setting: the figure for `C1CCCC1` is -0.232% (inactive).
For the compound `CCCC(c1cc(C(C)(C)C)c(O)cc1C)c1cc(C(C)(C)C)c(O)cc1C`, the Potency is 39.4 µM (active).
As for `Oc1cc2ccccc2c2ccccc12`, the Potency was 11 µM (active).
Turning to `Clc1ccccc1C(c1ccccc1)(c1ccccc1)n1ccnc1`, the Potency was 27.5 µM (active) and inactive.

A short description of another experiment: qHTS RealTime-Glo MT Cell Viability Assay in HEK293 cells - 40 hour (AID 1224874). Further: nearly all actives have a fitted effect of over 50% in size. The note with it: RealTime-Glo luminescence; max response: stronger effect = lower value. In a few lines: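 Cells were seeded together with NanoLuc luciferase and a prosubstrate that viable cells reduce to a luciferase substrate. After a 5 h incubation at 37 C/5% CO2, compounds were added and luminescence was measured repeatedly during 40 h of treatment.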
Turning to `C[C@@H](NCCCc1cccc(C(F)(F)F)c1)c1cccc2ccccc12`, the Potency is 23.9 µM (active).
For `CC(C)(C)C(=O)OCOC(=O)[C@@H]1N2C(=O)[C@@H](NC(=O)[C@H](N)c3ccccc3)[C@H]2SC1(C)C`, the max response is 5.37% (inactive).
On the same count and under the same terms, the figure for `O=[N+]([O-])c1ccccc1Nc1ccccc1` is 0.685% (inactive); for `CC(C)(C)c1ccc(C(=O)O)cc1` it is -13.2% (inactive).
Same read-out and setting: the same measure for `CCCCCCCC(=O)[O-].CCCCCCCC(=O)[O-].[Zn+2]`: 9.04% (inactive); for `CCCCCCCCCCC=O`: 2.14% (inactive).
`CCCCCCCC[P+](CCCCCCCC)(CCCCCCCC)CCCCCCCC`: the Potency is 0.194 µM (active).
With `C[C@H](CCC(=O)O)[C@H]1CC[C@H]2[C@@H]3CC[C@@H]4C[C@H](O)CC[C@]4(C)[C@H]3CC[C@]12C`, the max response is -16.2% (inactive) and -15.3% (inactive).
Regarding `CC(C)c1ccc2c(c1)CC[C@H]1[C@](C)(CN)CCC[C@]21C`, the Potency was 11 µM (active).
For the compound `O=C(O)c1ccc(Cl)c(Cl)c1`, the max response was 2.99% (inactive).
`NC(=NCCCCCCN=C(N)/N=C(\N)Nc1ccc(Cl)cc1)/N=C(\N)Nc1ccc(Cl)cc1`: the Potency was 6.88 µM (active) [middle of 5 runs].
Consider `COc1cccc(N)c1`, for which the max response is -1.08% (inactive).
In the case of `CCCCCCCC/C=C/CCCCCCCC1=NCCN1CCO`, the Potency is 19.5 µM (active).
Turning to `Cc1cc(O)c2ccccc2c1O`, the Potency was 8.49 µM (active).
With `O=C1C=CC(=O)N1c1ccc(Cc2ccc(N3C(=O)C=CC3=O)cc2)cc1`, the Potency is 12.3 µM (active).
Consider `O=C1C=CC(=O)N1`, for which the Potency was 11.3 µM (active).
Regarding `CCCCCCCC/C=C\CCCCCCCCOCCO`, the Potency is 3.19 µM (active).
Take `Cc1cc(O)c(C(C)(C)C)cc1Sc1cc(C(C)(C)C)c(O)cc1C`: the Potency was 21.8 µM (active).
Turning to `NNC(=O)c1cccc(C(=O)NN)c1`, the max response was -2.8% (inactive).
On to `CCCCCCCCNC(C)C(O)c1ccc(SC(C)C)cc1` (configuration not stated), for which the Potency is 8.49 µM (active).
Same read-out and setting: the same measure for `C=CC(=O)OCC(CO)(COCC(COC(=O)C=C)(COC(=O)C=C)COC(=O)C=C)COC(=O)C=C`: 2.42 µM (active).
With `CC[C@H]1O[C@]2(CC[C@@H]1C)C[C@@H]1C[C@@H](C/C=C(\C)C[C@@H](C)/C=C/C=C3\CO[C@@H]4[C@H](O)C(C)=C[C@@H](C(=O)O1)[C@]34O)O2`, the Potency is 24.3 µM (active).
For the compound `CN(C)[C@@H]1C(=O)C(C(N)=O)=C(O)[C@@]2(O)C(=O)C3=C(O)c4c(O)ccc(Cl)c4[C@@H](O)[C@H]3C[C@@H]12`, the max response was -2.42% (inactive).
On to `CC(=O)N1CCN(c2ccc(OC[C@H]3CO[C@](Cn4ccnc4)(c4ccc(Cl)cc4Cl)O3)cc2)CC1`, for which the Potency is 21.9 µM (active).
Same read-out and setting: the figure for `COc1ccc(C(=O)/C(Br)=C\C(=O)O)cc1` is 34.7 µM (active).
With `CN(C)CCCOC1(Cc2ccccc2)CCCCCC1`, the max response is 0.0267% (inactive).
Consider `Oc1c(Cl)cc(Cl)c2cccnc12`, for which the Potency was 8.49 µM (active).
For the compound `O=C1CCCCCN1SSN1CCCCCC1=O`, the max response is -12.6% (inactive).
As to `O=C(c1ccc(O)cc1O)c1ccc(O)cc1O`, the max response is -12.9% (inactive) and -13.9% (inactive).
Turning to `OCCN1CCN(CC/C=C2/c3ccccc3Sc3ccc(C(F)(F)F)cc32)CC1`, the Potency was 19 µM (active).
As for `Nc1ccc2cc(S(=O)(=O)O)cc(O)c2c1N=Nc1ccccc1C(F)(F)F`, the max response is 0.853% (inactive).
For the compound `CN(C)[C@@H]1C(=O)C(C(N)=O)=C(O)[C@@]2(O)C(=O)C3=C(O)c4c(O)cccc4C[C@H]3C[C@@H]12`, the max response is 1.21% (inactive).
Turning to `C1CCCC1`, the max response was -2.57% (inactive).
Consider `CCCC(c1cc(C(C)(C)C)c(O)cc1C)c1cc(C(C)(C)C)c(O)cc1C`, for which the Potency is 17.6 µM (active).
Same read-out and setting: the same measure for `Oc1cc2ccccc2c2ccccc12`: 11 µM (active); for `Clc1ccccc1C(c1ccccc1)(c1ccccc1)n1ccnc1`: 19.5 µM (active) and 6.74 µM (active).
